Bioassay records: PubChem BioAssay, National Center for Advancing Translational Sciences (NCATS)
Only some compounds are listed: those with a hit (about 6.5% of all), similar ones and a draw of the others.
HCMV antiviral: human cytomegalovirus inhibition. 410,000 tested, 4.5% active. activity change, negative = inhibition, % at 57.5 µM. HFF cells, HCMV-luciferase reporter, 72 h; stronger effect = lower value; in the data active means activity change below about -60%; inconclusive means no clear call, values can overlap the other calls; inactive means above about -39%
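Two compound doses tested in HFFs infected with HCMV-luciferase, MOI 1 PFU/cell, 72 h at 37C. Lysate luminescence read with OneGlo; data normalized against buffer-only and 10uM Salinomycin inhibitor controls.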
Lassa entry inh: blocks Lassa virus binding to or entry into cells | Lassa virus pseudotype entry inhibition, cell reporter | Potency, µM (doses to about 37.9 µM), inactives show at the top dose activity change, negative = inhibition, most hits filed as inhibitors | 300,000 tested, 1.2% active | AID 540256; calls by dose curve; tested in HEK293 cells; further: potency means the concentration at half of the fitted maximal effect; nearly all actives have a fitted effect of over 50% in size
FMDV antiviral: foot and mouth disease virus antiviral activity; FMDV antiviral cell-based qHTS; Potency, µM (doses to about 57.9 µM), inactives show at the highest dose activity change, negative = inhibition, most hits filed as inhibitors; 410,000 tested, 1.2% active; AID 1159524; calls by dose curve; tested in HEK293T cells; further: read-out not given here; potency means the concentration at half of the fitted maximal effect; nearly all actives have a fitted effect of over 45% in size
VACV mCherry inh: vaccinia inhibition (mCherry reporter) | AID 720579 | Potency, µM (highest dose often 36.5 µM), for the others: top-dose activity change, negative = inhibition, actives largely listed as inhibitors | Vaccinia virus mCherry reporter infection, fluorescence | 310,000 tested, 0.63% active; calls by dose curve; tested in A549 cells; further: potency means the concentration at half of the fitted maximal effect; nearly all actives have a fitted effect of over 35% in size
MARV entry inh: inhibitors of Marburg virus binding or cell entry | Marburg virus pseudotyped entry inhibition, cell reporter | Potency, µM (highest dose often 37.8 µM), for inactives: at the top dose activity change, negative = inhibition, usual class: inhibitors | 300,000 tested, 1.8% active | AID 540276; calls by dose curve; tested in HEK293 cells; further: potency means the concentration at half of the fitted maximal effect
VACV Venus inh: vaccinia inhibition (Venus reporter); Potency, µM (doses to about 36.5 µM), without a hit: top-dose activity change, negative = inhibition, most hits filed as inhibitors; AID 720580; Vaccinia virus Venus reporter expression, fluorescence; 330,000 tested, 0.46% active; calls by dose curve; tested in A549 cells; further: potency means the concentration at half of the fitted maximal effect; nearly all actives have a fitted effect of over 30% in size
* = called active by the depositor; [ ] = dose if it differs, or a comment. On the % scale 0 is the no-effect control and ±100 the full control effect.

For CCOC(=O)C1(Cc2cccc(OC)c2)CCN(CCO)CC1 the results were HCMV antiviral 43, Lassa entry inh 9%, FMDV antiviral -16%, VACV mCherry inh -5%, MARV entry inh 0%[46.1 µM] and VACV Venus inh -1%.
COc1cc(CN2CCC3(CCC(CNC(=O)c4ccco4)O3)CC2)cc(OC)c1 (configuration not stated) was read as FMDV antiviral -9%, VACV mCherry inh -14% and VACV Venus inh -14%.
`O=C(Nc1cccc(-c2nc3ccccc3[nH]2)c1)c1c(F)cccc1F` gave HCMV antiviral 64, Lassa entry inh 16%[46.1 µM], FMDV antiviral -11%, VACV mCherry inh -18% and VACV Venus inh -19%.
`COC(=O)c1ccccc1NC(=O)Cn1c(=O)n(-c2ccc(C)cc2)c(=O)c2ccccc21` gave HCMV antiviral -62*, Lassa entry inh -19%[46.1 µM], FMDV antiviral -9%, VACV mCherry inh inconclusive, MARV entry inh inconclusive and VACV Venus inh -25%.
COc1ccc(OC)c(CCNC(=O)CN2C(=O)COc3ccc(S(=O)(=O)N4CCOCC4)cc32)c1 was read as HCMV antiviral -72*, Lassa entry inh 1%[46.1 µM], FMDV antiviral -4%, VACV mCherry inh -17%, MARV entry inh inconclusive and VACV Venus inh -25%.
`COc1ccc(-c2nn(-c3ccccc3)cc2/C=N/O)cc1` gave HCMV antiviral 32 and FMDV antiviral 14µM*.
For Cc1ccc(Nc2nc(-c3c(C)nc4ncccn34)cs2)cc1 the results were HCMV antiviral 8, Lassa entry inh inconclusive, FMDV antiviral inconclusive, VACV mCherry inh inconclusive, MARV entry inh inconclusive and VACV Venus inh inconclusive.
`CCCSCCCNC(=O)C1CCN(c2nc3ccccc3nc2C(F)(F)F)CC1` gave HCMV antiviral -11, Lassa entry inh -10%[46.1 µM], FMDV antiviral -24%, VACV mCherry inh -13% and VACV Venus inh -12%.
Screening COc1cc(N)c(Cl)cc1C(=O)OCC(=O)NCC1CCCCC1 returned HCMV antiviral -66*, Lassa entry inh -29%[46.1 µM], FMDV antiviral -18%, VACV mCherry inh -14%, MARV entry inh inconclusive and VACV Venus inh -16%.
Screening NC(=O)c1nsc(C(=O)N(c2cccc(F)c2)C(C(=O)NCc2ccccc2)c2ccc(O)cc2)c1N (configuration not stated) returned HCMV antiviral -18, Lassa entry inh inconclusive, FMDV antiviral 0%, VACV mCherry inh -28%, MARV entry inh inconclusive and VACV Venus inh -15%.
For Cc1ccc(-c2n[nH]c3c2C(c2cccc(O)c2)N(c2ccc(C(=O)O)cc2)C3=O)cc1 (configuration not stated) the results were HCMV antiviral -34, Lassa entry inh 23%[46.1 µM], FMDV antiviral 14%, VACV mCherry inh -11%, MARV entry inh 26%[46.1 µM] and VACV Venus inh -10%.
`Cc1ccc(CC(=O)Nc2nc3c(s2)CCCC3)cc1` gave HCMV antiviral -73*, Lassa entry inh inconclusive, FMDV antiviral 25%, VACV mCherry inh 8.9µM*, MARV entry inh inconclusive and VACV Venus inh -6%.
Screening CCc1ccc(NC(=O)CC2C(=O)N(c3cccc(OC)c3)C(=O)N2Cc2ccc(F)cc2)cc1 (configuration not stated) returned HCMV antiviral -18, Lassa entry inh -18%[46.1 µM], FMDV antiviral -11%, VACV mCherry inh -10% and VACV Venus inh -22%.
Screening COc1ccc(NS(=O)(=O)c2ccc(N3CCOCC3)c(NC(=O)c3ccccc3Cl)c2)cc1 returned HCMV antiviral -13, Lassa entry inh 1.6µM*, FMDV antiviral 67%, VACV mCherry inh -25%, MARV entry inh inconclusive and VACV Venus inh -10%.
Screening COc1cc(/C=C/C(=O)c2ccc(C)c([N+](=O)[O-])c2)cc(OC)c1O returned HCMV antiviral -17, Lassa entry inh -26%, FMDV antiviral 14µM*, VACV mCherry inh inconclusive, MARV entry inh inconclusive and VACV Venus inh -23%.
O=S(=O)(O)c1cc(I)c(O)c2ncccc12 was read as HCMV antiviral 6.
Screening Cc1ccc(CN2CCN(CC(=O)NCc3ccccc3Cl)C2=O)cc1 returned HCMV antiviral 2, Lassa entry inh inconclusive, FMDV antiviral 11%, VACV mCherry inh -7%, MARV entry inh 1%[46.1 µM] and VACV Venus inh -12%.
For CC(=O)c1c(C)[nH]c(C(=O)COc2ccc3ccc(=O)oc3c2)c1C the results were HCMV antiviral -10, Lassa entry inh 2%[46.1 µM], FMDV antiviral 28µM*, VACV mCherry inh -25%, MARV entry inh inconclusive and VACV Venus inh -24%.
For CCCCCCN1Cc2ccccc2C1 the results were HCMV antiviral -17, Lassa entry inh -2%, FMDV antiviral -8%, MARV entry inh inconclusive and VACV Venus inh 1%.
For CCOC(=O)C1C(=O)C=C(c2ccc(C)cc2)CC1c1ccc([N+](=O)[O-])cc1 (configuration not stated) the results were HCMV antiviral -71*, Lassa entry inh -26%, FMDV antiviral -23%, VACV mCherry inh -16%, MARV entry inh inconclusive and VACV Venus inh -20%.
Screening CCN1CCN(c2oc(/C=C/c3cc(OC)c(OC)c(OC)c3)nc2C#N)CC1 returned HCMV antiviral inconclusive, Lassa entry inh 17%[46.1 µM], FMDV antiviral -11%, VACV mCherry inh -23%, MARV entry inh -1%[46.1 µM] and VACV Venus inh -18%.
For O=C(NNC(=O)c1ccc2ccccc2c1)c1ccc(Cl)c(Cl)c1 the results were HCMV antiviral -28, Lassa entry inh 0%[46.1 µM], FMDV antiviral 4%, VACV mCherry inh inconclusive, MARV entry inh 1%[46.1 µM] and VACV Venus inh 6%.
`CCCCC[n+]1ccn(C2=C([O-])c3ccccc3C(=O)/C2=N\S(=O)(=O)c2ccc(Br)cc2)c1` gave HCMV antiviral -24 and FMDV antiviral -6%.
For O=C(N/N=C/c1ccc(O)cc1)c1ccc(NC(=O)c2ccccc2Br)cc1 the results were HCMV antiviral -7, Lassa entry inh 2.5µM*, FMDV antiviral -17%, VACV mCherry inh inconclusive, MARV entry inh inconclusive and VACV Venus inh inconclusive.
CCc1ccc(NC(=O)c2cc(S(=O)(=O)N3CCCC3)c[nH]2)cc1 was read as FMDV antiviral 3%, VACV mCherry inh -27% and VACV Venus inh inconclusive.
Screening COc1ccc(CNC(=O)CCc2c(C)c3cc4c(C)c(C)oc4cc3oc2=O)cc1OC returned HCMV antiviral -4, Lassa entry inh 5%[46.1 µM], FMDV antiviral 16%, VACV mCherry inh -17%, MARV entry inh 26%[46.1 µM] and VACV Venus inh -18%.
CCCC[C@H](CN[C@@H](CNC)[C@H](C)CC)NCCC12CCC(CC1)C2 was read as HCMV antiviral -97*, FMDV antiviral -2%, VACV mCherry inh 22µM* and VACV Venus inh 22µM*.
